Screening results: PubChem, National Center for Advancing Translational Sciences (NCATS)
Compounds with a hit are over-represented: about 12% of the library has one in this group of screens.
G9a inh: G9a (human) methyltransferase inhibition | Q96KQ7 | G9a H3K9 monomethylation, AlphaScreen, 2 h | Potency, µM (highest dose often 102 µM), without a hit: at the highest dose activity, negative = inhibition, hits mostly inhibitors | 350,000 tested, 8.8% active | AID 504332; note: % is set by controls: 0 for no effect and ±100 for the full control effect; nearly all actives have a fitted effect of over 75% in size
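Using a bead-based AlphaScreen, monomethylated H3K9 product from 2 h room-temperature reactions (G9a 20 nM, peptide 500 nM, SAM 20 uM) was detected with 0.5 ug/mL rabbit anti-H3K9me1 antibody.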
Sfp inh: Sfp phosphopantetheinyl transferase inhibition; Q9F4F7; Potency, µM, for inactives: largest response in the series, negative = inhibition, hits mostly inhibitors; 310,000 tested, 3.5% active; Biochemical Sfp PPTase activity, qHTS; AID 1490;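 note: the enzyme is Sfp with the accession as filed and its product quenches rhodamine fluorescence; 0% = enzyme reaction without inhibitor and -100% = no enzyme wells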
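Buffer: 50 mM Hepes-Na pH 7.6, 10 mM MgCl2, 0.01% Nonidet P-40, 0.01% BSA. Enzyme 15 nM, pre-exposed to compound 15 min; substrates then added and fluorescence change tracked over 30 min.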
BAZ2B block: inhibitors of human BAZ2B bromodomain | 360,000 tested, 4.4% active | Q9UIF8 | Potency, µM (highest dose often 114 µM), without a hit: top-dose activity change, negative = inhibition, actives largely listed as inhibitors | AlphaScreen BAZ2B-H3K14Ac peptide displacement; note: % is set by controls: 0 for no effect and ±100 for the full control effect; nearly all actives have a fitted effect of over 60% in size
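Protein-peptide AlphaScreen: BAZ2B 50 nM, b-H3K14Ac 50 nM, 1x PBS pH 7.4 + 0.01% Tween-20. Preincubation 30 min RT; cpd 30 min RT (top 110 uM); beads 20 min RT, light-protected.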
JMJD2A Tudor: inhibitors of human JMJD2A Tudor domain; O75164; AlphaScreen JMJD2A-Tudor / H3K4me3 peptide binding; Potency, µM (titrated, usually from 114 µM), without a hit: top-dose activity change, negative = inhibition, actives largely listed as inhibitors; 390,000 tested, 4.4% active; AID 504339; note: % is set by controls: 0 for no effect and ±100 for the full control effect; nearly all actives have a fitted effect of over 50% in size
Target sequence (O75164 whole entry, looked up, the tested form may be a part): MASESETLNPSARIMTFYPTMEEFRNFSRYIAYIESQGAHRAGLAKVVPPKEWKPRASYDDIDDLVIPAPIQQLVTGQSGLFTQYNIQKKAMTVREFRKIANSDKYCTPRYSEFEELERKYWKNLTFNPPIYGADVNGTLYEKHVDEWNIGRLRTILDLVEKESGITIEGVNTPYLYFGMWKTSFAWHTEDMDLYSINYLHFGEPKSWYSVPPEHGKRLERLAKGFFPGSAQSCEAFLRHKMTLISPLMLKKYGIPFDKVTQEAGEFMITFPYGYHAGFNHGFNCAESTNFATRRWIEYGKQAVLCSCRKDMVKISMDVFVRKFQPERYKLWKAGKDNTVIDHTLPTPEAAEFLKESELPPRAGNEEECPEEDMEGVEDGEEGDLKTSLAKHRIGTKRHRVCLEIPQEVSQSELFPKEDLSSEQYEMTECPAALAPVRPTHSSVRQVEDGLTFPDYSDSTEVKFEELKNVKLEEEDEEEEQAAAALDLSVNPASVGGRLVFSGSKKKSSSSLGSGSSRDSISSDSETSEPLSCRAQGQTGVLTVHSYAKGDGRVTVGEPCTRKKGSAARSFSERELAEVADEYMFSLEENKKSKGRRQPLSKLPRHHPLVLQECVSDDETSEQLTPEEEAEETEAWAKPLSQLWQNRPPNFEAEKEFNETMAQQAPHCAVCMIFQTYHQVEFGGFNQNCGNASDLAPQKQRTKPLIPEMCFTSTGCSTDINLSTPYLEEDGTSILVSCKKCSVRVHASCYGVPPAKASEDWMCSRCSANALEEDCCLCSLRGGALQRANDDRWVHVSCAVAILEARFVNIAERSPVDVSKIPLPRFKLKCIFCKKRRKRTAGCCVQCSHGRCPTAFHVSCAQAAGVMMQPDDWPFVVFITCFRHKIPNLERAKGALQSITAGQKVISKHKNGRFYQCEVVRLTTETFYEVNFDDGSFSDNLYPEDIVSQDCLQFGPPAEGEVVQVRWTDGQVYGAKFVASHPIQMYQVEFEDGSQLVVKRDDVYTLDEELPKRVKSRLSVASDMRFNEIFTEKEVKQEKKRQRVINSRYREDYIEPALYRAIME
HP1b binding inh: HP1-beta chromodomain-methylated histone interaction inhibition; Potency, µM (highest dose often 114 µM), without a hit: at the highest dose activity change, negative = inhibition, actives largely listed as inhibitors; AlphaScreen HP1-beta / biotin-H3K9me3 peptide binding; 390,000 tested, 0.56% active; P83916; AID 540317; note: nearly all actives have a fitted effect of over 70% in size
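AlphaScreen: HP1-beta (50 nM) preformed 30 min with biotin-H3(1-18)K9me3 peptide (50 nM) in PBS pH 7.4, 0.01% Tween-20. Compound added for 30 min at RT, then streptavidin donor/nickel chelate acceptor beads (10 ug/mL) for 30 min.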
L3MBTL1 inh: blocks human L3MBTL1 | Q9Y468 | AlphaScreen L3MBTL1–H3K9me1 peptide binding | Potency, µM (titrated, usually from 57.1 µM), for inactives: top-dose activity, negative = inhibition, hits mostly inhibitors | 230,000 tested, 0.66% active | AID 485360; note: % is set by controls: 0 for no effect and ±100 for the full control effect; nearly all actives have a fitted effect of over 60% in size
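Displacement of a biotinylated histone H3(1-15) peptide monomethylated at Lys9 (75 nM) from L3MBTL1 (50 nM) was measured by AlphaScreen after a 30 min room-temperature compound incubation; cefsulodin titration served as intraplate control.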
An asterisk follows results filed as active; [ ] = dose if it differs, or a comment. Calls come from the whole dose curve; as a rule, active = well fitted curve in the direction sought with a large enough effect; inconclusive = small, poorly fitted or top-dose-only effect, or another doubt; inactive = no such curve, though single readings can be large; an effect the other way counts as inactive or inconclusive. Potency is the fitted concentration of half-maximal effect.

Results for COc1ccc(/C=C/C(=O)NC(=S)NNC(=O)c2cccs2)cc1OC ?
G9a inh: inconclusive; Sfp inh: -15.9%; BAZ2B block: 10.4%; JMJD2A Tudor: 14.5%; HP1b binding inh: 22.8%

Results for Cc1cc(C)nc(SCC(=O)Nc2ccc(N3CCOCC3)cc2)n1 ?
G9a inh: 11.2µM*; Sfp inh: 6.4%; BAZ2B block: -4.5%; JMJD2A Tudor: -8.4%; HP1b binding inh: 50.8%; L3MBTL1 inh: -10.0%

How did CCOC(=O)c1c(-c2ccc(C)o2)csc1NC(=O)CSc1nncs1 do in these assays?
G9a inh: 10µM*; Sfp inh: 7.94µM*; BAZ2B block: -3.1%; JMJD2A Tudor: 56.2µM*; HP1b binding inh: inconclusive; L3MBTL1 inh: -7.9%

What do the screens show for `O=C(O)CCCNC(=O)CC1S/C(=N/N=C/c2ccccc2O)NC1=O` (configuration not stated)?
G9a inh: 0.5%; Sfp inh: 22.8%; BAZ2B block: 50.1µM*; JMJD2A Tudor: -23.1%; HP1b binding inh: 31.1%

Results for CCCSc1nc(-c2ccccc2)[nH]c1S(=O)(=O)c1ccc(C)cc1 ?
G9a inh: 12.6µM*; BAZ2B block: -37.8%; JMJD2A Tudor: -30.5%; HP1b binding inh: 39.8%

Results for CC(C)Oc1ccc(C(=O)Nc2nnc(C3=COCCO3)o2)cc1 ?
G9a inh: 6.8%; BAZ2B block: inconclusive; JMJD2A Tudor: inconclusive; HP1b binding inh: 34.8%; L3MBTL1 inh: -18.9%

What do the screens show for `CCOC(=O)c1sc2ncn(C(C)C(=O)OCC)c(=O)c2c1C` (configuration not stated)?
G9a inh: 5.0%[59 µM]; Sfp inh: -2.4%; BAZ2B block: -7.9%; JMJD2A Tudor: 9.7%; HP1b binding inh: 33.6%

How did O=C(O)c1cccnc1SCc1cccc(Cl)c1 do in these assays?
G9a inh: 4.8%; Sfp inh: 15.8%; BAZ2B block: -2.8%; JMJD2A Tudor: -6.9%; HP1b binding inh: 13.2%

Results for CCCc1ccc(-c2cc(NC(=O)CSc3n[nH]c(N)n3)n(-c3ccccc3)n2)cc1 ?
G9a inh: 2.0%; Sfp inh: 14.1%; BAZ2B block: inconclusive; JMJD2A Tudor: -27.8%; HP1b binding inh: 13.0%

What do the screens show for `CCc1ccc(OCC(=O)NCc2nc(-c3cccc(C)c3)no2)c(Br)c1`?
G9a inh: -2.3%[59 µM]; BAZ2B block: -0.9%; JMJD2A Tudor: -10.8%; HP1b binding inh: 30.5%

What do the screens show for `CC1=CC(C)(C)NC(=S)N1c1ccc(C)cc1`?
G9a inh: -9.4%[59 µM]; Sfp inh: 11.1%; BAZ2B block: -1.7%; JMJD2A Tudor: -11.0%; HP1b binding inh: 27.7%; L3MBTL1 inh: 0.2%

Results for Brc1ccccc1OCCCN1CCCCCC1 ?
G9a inh: 56.2µM*; Sfp inh: -5.3%; BAZ2B block: inconclusive; JMJD2A Tudor: 1µM*; HP1b binding inh: inconclusive; L3MBTL1 inh: -0.1%

What do the screens show for `COc1ccc(NC(=O)C(Cc2ccccc2)NS(=O)(=O)c2ccc(Br)s2)cc1OC` (configuration not stated)?
G9a inh: -37.9%[59 µM]; BAZ2B block: -17.9%; JMJD2A Tudor: -18.8%; HP1b binding inh: 24.3%

What do the screens show for `CCOc1ccc(NCc2cccn2-c2nnc(N3CCC(C(=O)NCCc4ccc(OC)c(OC)c4)CC3)s2)cc1`?
G9a inh: inconclusive; BAZ2B block: inconclusive; JMJD2A Tudor: inconclusive; HP1b binding inh: -5.6%

Results for CCCCn1c(=O)[nH]c(=O)c2c1nc(-c1ccc(C(F)(F)F)cc1)n2C ?
G9a inh: 7.7%; Sfp inh: 13.3%; BAZ2B block: -2.6%; JMJD2A Tudor: -2.1%; HP1b binding inh: 23.7%; L3MBTL1 inh: 28.4%

Results for N#Cc1nc(Cc2ccccc2)oc1N1CCC(Cc2ccccc2)CC1 ?
G9a inh: inconclusive; Sfp inh: -6.7%; BAZ2B block: inconclusive; JMJD2A Tudor: -34.0%; HP1b binding inh: inconclusive; L3MBTL1 inh: inconclusive

How did CCOc1cnc(-c2c(-c3c(Cl)cccc3Cl)noc2C)o1 do in these assays?
G9a inh: 44.7µM*; Sfp inh: 11.0%; BAZ2B block: 44.7µM*; JMJD2A Tudor: 57.0%; HP1b binding inh: 44.7µM*; L3MBTL1 inh: -8.1%
